Reference: PubChem BioAssay
Activity calls are given as the source filed them.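 Rule for the calls, unless noted: active = inhibition at or above 50% at 10 µM; inactive = inhibition below 50%.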

Columns and labels:
[1] = inhibitors of TNFa-induced NFkB p65 translocation, primary screen, imaging, HUVEC, MLSMR starter and 10KST1 sets (AID 438;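 active = inhibition above 20% together with a positive visual image hit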;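 note: compound added about 3h40 before a 20 min TNFalpha stimulation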;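 for inhibition: signal is the nuclear over cytoplasmic p65 intensity ratio per well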); conditions: HUVEC TNFa-induced p65 nuclear translocation; cell count: measured here: nuclei count (cytotoxicity indicator), at 2.08 µM; inhibition: at 2 µM, stronger effect = higher value, 0% TNFa-plus-vehicle, 100% no-TNFa wells
[2] = reduction of polyQ htt aggregates in cells – imaging, exon1htt(103Q)mCFP cells, high-content imaging, primary screen (AID 483;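 active = visual image review flags a hit and inhibition of aggregation exceeds 20%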;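 note: compound exposure lasted 3 days before fixation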;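 for nuclei count: percent of the per-plate median nuclei count of sample wells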); conditions: exon1htt(103Q)mCFP cell line, aggregate imaging, at 2 µM; inhibition of aggregation: stronger effect = higher value; nuclei count: measured here: cell count, toxicity
[3] = endothelial E-selectin expression blockers – imaging, HUVEC, immunofluorescence, MLSMR starter and 10KST1 sets, primary screen (AID 487;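 active = visually confirmed hit in the image check and inhibition above 20%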;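 for inhibition: signal is fraction of cell area covered by stained E-selectin grains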;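 for nuclei count: 100% = median nuclei count of all wells on the same plate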); conditions: HUVEC TNFalpha-induced E-selectin immunofluorescence imaging, at 2 µM; inhibition: stronger effect = higher value; nuclei count: measured here: cell number, toxicity
[4] = molecular target: Voltage-gated potassium channel subunit beta-2 (Rattus norvegicus) (UniProt P62483); test: inhibitors of rat Kvbeta2 reductase activity – biochemical, NADPH fluorescence, primary screen (AID 622;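 active = fluorescence slope higher than the sample average by over 3 SD, cut at about -0.22 in these data, passing the limit was not always enough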;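 note: slope of raw intensity against log time taken from 70 to 1610 s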); conditions: recombinant KvBeta, 4-cyanobenzaldehyde reduction, at 10 µM, stronger effect = higher value
[5] = molecular target: Voltage-gated potassium channel subunit beta-2 (Rattus norvegicus) (UniProt P62483); test: enhancers of rat Kvbeta2 NADPH turnover – biochemical, NADPH fluorescence, primary screen (AID 623;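 active = NADPH fluorescence slope more negative than the mean of all samples by about 3 SD, 99.7% confidence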;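 note: fluorescence intensity change per second fitted from 20 to 320 s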); conditions: Recombinant KvBeta, NADPH fluorescence decrease slope, 10 min; at 10 µM; stronger effect = lower value
[6] = molecular target: Alpha-2C adrenergic receptor (Homo sapiens) (UniProt P18825); test: compounds altering alpha2C-coupled GIRK flux – cell-based, HEK293 alpha2C/GIRK1/2, thallium flux, primary screen (AID 624;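 active = fluorescence slope after compound addition differing from the mean of all screened samples at 99.7% confidence, in either direction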;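 note: slope of fluorescence ratio to pre-addition baseline per second over 15 to 24 s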); conditions: thallium flux BTC fluorescence, at 10 µM, actives lie on both sides
[7] = blockers of RIG-like receptor reporter activation – cell-based, Sendai virus stimulus, luciferase, 10K MLSCN set, TLR/RLR signaling modifier project, primary screen (AID 602276); conditions: HEK293 RL24 IRF3 luciferase reporter, at 10 µM, stronger effect = higher value;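 note: firefly luciferase from ISG56 promoter only with Renilla not read in this screen; 0% = Sendai virus plus DMSO and 100% = medium plus DMSO without virus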
[8] = TLR3 IRF3 reporter activation blockers – cell-based, poly I:C stimulus, luciferase, 10K MLSCN set, primary screen (AID 602277;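 active = inhibition of the reporter signal at or above 50%; inactive = inhibition below 50%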); conditions: HEK293-TLR3 RL24 IRF3 luciferase reporter, at 10 µM, stronger effect = higher value

Sequence of Alpha-2C adrenergic receptor (Homo sapiens) (P18825 whole entry, looked up): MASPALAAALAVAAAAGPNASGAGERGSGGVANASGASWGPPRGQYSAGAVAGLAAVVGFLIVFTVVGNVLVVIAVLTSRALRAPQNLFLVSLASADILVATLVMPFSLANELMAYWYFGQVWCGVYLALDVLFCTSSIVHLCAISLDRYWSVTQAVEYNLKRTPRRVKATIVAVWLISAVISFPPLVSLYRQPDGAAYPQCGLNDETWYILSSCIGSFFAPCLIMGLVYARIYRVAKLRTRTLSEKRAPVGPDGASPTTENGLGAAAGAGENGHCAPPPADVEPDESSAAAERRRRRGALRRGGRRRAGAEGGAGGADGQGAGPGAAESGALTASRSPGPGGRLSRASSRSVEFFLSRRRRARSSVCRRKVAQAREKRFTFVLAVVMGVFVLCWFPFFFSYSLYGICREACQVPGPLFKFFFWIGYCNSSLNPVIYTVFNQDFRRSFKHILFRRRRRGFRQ
Sequence of Voltage-gated potassium channel subunit beta-2 (Rattus norvegicus) (P62483 whole entry, looked up): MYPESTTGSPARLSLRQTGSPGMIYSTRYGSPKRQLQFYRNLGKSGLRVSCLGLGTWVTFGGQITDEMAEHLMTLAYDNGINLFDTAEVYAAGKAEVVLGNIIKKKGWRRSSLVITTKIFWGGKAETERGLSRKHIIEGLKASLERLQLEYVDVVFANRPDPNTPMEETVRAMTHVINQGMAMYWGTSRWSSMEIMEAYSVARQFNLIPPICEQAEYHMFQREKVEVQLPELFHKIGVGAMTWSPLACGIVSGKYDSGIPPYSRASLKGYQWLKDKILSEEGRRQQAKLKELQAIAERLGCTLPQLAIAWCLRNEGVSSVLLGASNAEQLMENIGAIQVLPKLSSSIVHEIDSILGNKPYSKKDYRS

Row | SMILES | cell count [1] | inhibition [1] | inhibition of aggregation [2] | nuclei count [2] | inhibition [3] | nuclei count [3] | fluorescence slope [4] | NADPH fluorescence slope [5] | slope [6] | inhibition [7] | inhibition [8]
1 | COC(=O)c1ccccc1S(=O)(=O)NC(=O)c1ccccc1 | 368 | -2.8% (inactive) | -12.4% (inactive) | 96.8% | -26% (inactive) | 114% | -0.593 (inactive) | -3.3e-08 (inactive) | 0.00588 (inactive) | 13.5% (inactive) | 24.3% (inactive)
2 | COc1ccc(CCNC(=O)C2CCN(S(=O)(=O)c3cc(OC)ccc3OC)CC2)cc1 | 269 | -5.3% (inactive) | 3% (inactive) | 93.2% | -26.1% (inactive) | 98.3% | -0.39 (inactive) | -6.1e-05 (inactive) | 0.00597 (inactive) | 14.7% (inactive) | 31.4% (inactive)
3 | COc1ccc(-c2noc(-c3ccccc3C(=O)Nc3cccnc3)n2)cc1OC | 395 | -5.7% (inactive) | -13.9% (inactive) | 103% | -57.8% (inactive) | 115% | -0.458 (inactive) | -3.1e-05 (inactive) | 0.00579 (inactive) | 1.54% (inactive) | 0.376% (inactive)
4 | Cc1nc2cc(-n3ccc(=O)cc3)ccc2n1-c1ccccc1 | 352 | -2.1% (inactive) | 1.3% (inactive) | 98.4% | -286% (inactive) | 113% | -0.407 (inactive) | -3.5e-05 (inactive) | 0.00591 (inactive) | 19.8% (inactive) | 99% (active)
5 | Cn1c(=O)c2c(nc3sccn32)n(C)c1=O | 463 | 12.5% (inactive) | 5.1% (inactive) | 100% | 29.8% (inactive) | 108% | -0.455 (inactive) | 7.5e-05 (inactive) | 0.00599 (inactive) | 9.58% (inactive) | 23.1% (inactive)
6 | O=C1c2ccccc2CN1CCNS(=O)(=O)c1ccc(Cl)cc1 | 414 | -1% (inactive) | -2.3% (inactive) | 101% | -1.7% (inactive) | 97% | -0.389 (inactive) | -7.9e-06 (inactive) | 0.00712 (inactive) | 14.1% (inactive) | 25.9% (inactive)
7 | C=CCN(CC=C)C(=O)c1ccncc1 | 267 | -14% (inactive) | 4.9% (inactive) | 53.2% | -86.3% (inactive) | 110% | -0.501 (inactive) | 1.1e-05 (inactive) | 0.00479 (inactive) | 4.76% (inactive) | 5.55% (inactive)
8 | S=C(c1cccs1)N1CCCC1 | 708 | -25.9% (inactive) | -3.8% (inactive) | 105% | 22.3% (inactive) | 100% | -0.421 (inactive) | -4e-05 (inactive) | 0.00656 (inactive) | -7.06% (inactive) | 6.9% (inactive)
9 | O=C(c1ccccc1)N1CCN(Cc2ccccc2Br)CC1 | 234 | -2.5% (inactive) | 23.9% (inactive) | 77.4% | -25.8% (inactive) | 96.1% | -0.428 (inactive) | -4.5e-05 (inactive) | 0.00425 (inactive) | 9.36% (inactive) | 4.59% (inactive)
10 | CCOC(=O)CN1C(=O)C(=O)c2cccc(C)c21 | 651 | -4.4% (inactive) | -8.1% (inactive) | 119% | -62.9% (inactive) | 119% | -0.601 (inactive) | -4.5e-05 (inactive) | 0.00699 (inactive) | 15.4% (inactive) | 34.9% (inactive)
11 | O=C(CCC1COc2ccccc2O1)NCC1COc2ccccc2O1 (centres undefined) | 568 | 2.4% (inactive) | -5.5% (inactive) | 117% | -72.2% (inactive) | 85.5% | -0.499 (inactive) | -2.5e-05 (inactive) | 0.0058 (inactive) | 13.4% (inactive) | 19.2% (inactive)
12 | Cc1cc(Cl)cc2c1NC(=O)[C@]21[C@@H]2C(=O)N(Cc3ccccc3)C(=O)[C@@H]2[C@@H]2CCCN21 | 556 | -18.1% (inactive) | -7.5% (inactive) | 115% | -65.1% (inactive) | 107% | -0.619 (inactive) | -3.2e-05 (inactive) | 0.00523 (inactive) | 15.5% (inactive) | 27.9% (inactive)
13 | Cc1cccc(NC(=O)c2cc(NC(=O)c3ccco3)ccc2N2CCCCC2)c1 | 635 | -3.9% (inactive) | -3.7% (inactive) | 113% | -48.5% (inactive) | 107% | -0.52 (inactive) | -1.8e-05 (inactive) | 0.0032 (inactive) | 8.72% (inactive) | 8.79% (inactive)
14 | Fc1cccc(Cl)c1Cn1nnc2c(NCc3ccccn3)ncnc21 | 716 | -10.5% (inactive) | 15.5% (inactive) | 120% | -26.6% (inactive) | 108% | -0.514 (inactive) | -6.7e-05 (inactive) | 0.0046 (inactive) | 6.08% (inactive) | 9.56% (inactive)
15 | Cc1c(NC(=O)c2ccc(CN3CCc4ccccc4C3)cc2)c(=O)n(-c2ccccc2)n1C | 593 | -5.6% (inactive) | -45.4% (inactive) | 110% | -70.8% (inactive) | 142% | -0.403 (inactive) | -4.1e-05 (inactive) | 0.0063 (inactive) | 5.86% (inactive) | 7.1% (inactive)
16 | CCn1nnc(NC(=O)c2ccccc2Br)n1 | 229 | 10.3% (inactive) | 6.4% (inactive) | 66% | 12.4% (inactive) | 95.4% | -0.385 (inactive) | -5.5e-05 (inactive) | 0.00604 (inactive) | -19.8% (inactive) | -39.6% (inactive)
17 | COc1ccc(OC)c(S(=O)(=O)N2CCN(c3c(C)cccc3C)CC2)c1 | 622 | 1.1% (inactive) | 30.2% (inactive) | 111% | -9.3% (inactive) | 102% | -0.541 (inactive) | -4.7e-05 (inactive) | 0.00796 (inactive) | 9.96% (inactive) | 30.5% (inactive)
18 | O=C(NC1CC1)c1ccc(S(=O)(=O)NCC2CCCCC2)cc1 | 535 | -8% (inactive) | 18.7% (inactive) | 102% | -58.9% (inactive) | 112% | -0.508 (inactive) | 2.4e-05 (inactive) | 0.00635 (inactive) | 3.23% (inactive) | 5.07% (inactive)
19 | NC(=O)CSc1nnc(-c2cc3ccccc3o2)n1Cc1ccccc1 | 426 | 6.3% (inactive) | -2.8% (inactive) | 101% | -33% (inactive) | 129% | -0.272 (inactive) | 1.6e-05 (inactive) | 0.003 (inactive) | 19.8% (inactive) | 18.4% (inactive)
